# In the library only some 7.9% were active in any assay of this set; here they are far more common.
# HCMV antiviral: qHTS Assay for inhibitors of the human cytomegalovirus (HCMV); HFF cells, HCMV-luciferase reporter, 72 h; active compounds read low; 4.5% of 410,000 active; activity change, negative = inhibition, % at 57.5 µM; in the data active = activity change below about -60%; inconclusive = no clear call, values can overlap the other calls; inactive = above about -39%
#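 Inhibition of viral replication was scored as loss of reporter luminescence in HFFs infected with HCMV-luciferase (MOI 1 PFU/cell) for 72 h; compounds tested at 2 doses, normalized to buffer and Salinomycin controls.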
# Marburg entry inh: qHTS for inhibitors of binding or entry into cells for Marburg Virus | AID 540276, 2011 | Potency, µM (titrated, usually from 37.8 µM), inactives show top-dose activity change, negative = inhibition, most hits filed as inhibitors | 1.8% of 300,000 active | Marburg virus pseudotyped entry inhibition, cell reporter; calls by dose curve; tested in HEK293 cells; note: potency is the fitted concentration of half-maximal effect
# LASV entry inh: qHTS for Inhibitors of binding or entry into cells for Lassa Virus; Potency, µM (highest dose often 37.9 µM), for inactives: top-dose activity change, negative = inhibition, usual class: inhibitors; 1.2% of 300,000 active; Lassa virus pseudotype entry inhibition, cell reporter; calls by dose curve; tested in HEK293 cells; note: potency is the fitted concentration of half-maximal effect; nearly all actives have a fitted effect of over 50% in size
# HCV inhibitor: qHTS Assay for Inhibitors of Hepatitis C Virus (HCV). Huh7.5.1 HCVcc-Cre infection, luciferase reporter, 44 h. Potency, µM (top dose mostly 41.8 µM), for inactives: top-dose activity change, negative = inhibition, most hits filed as inhibitors. 3.4% of 340,000 active. AID 651820, 2012; active = well fitted inhibition curve with a large enough effect; inconclusive = small, poorly fitted or top-dose-only effect, or another doubt; inactive = no such curve, though single readings can be large or run the other way; note: potency is the fitted concentration of half-maximal effect
#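 Reporter virus HCVcc-Cre (~0.5 moi) infects cells exposed to compound; seeding density 1,000 cells/well with 4 h settling beforehand. Luminescence, 15 sec read, taken 44 h post-infection following a 15 min RT substrate incubation.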
# FMDV inh: High Throughput Screening for Foot and Mouth Disease Virus Antivirals; 1.2% of 410,000 active; FMDV antiviral cell-based qHTS; Potency, µM (series often up to 57.9 µM), without a hit: at the highest dose activity change, negative = inhibition, usual class: inhibitors; AID 1159524, 2015; calls by dose curve; tested in HEK293T cells; note: read-out not given here; potency is the fitted concentration of half-maximal effect; nearly all actives have a fitted effect of over 45% in size
# Active calls of the source: *; ? = inconclusive; · = no result shown; [ ] = dose if it differs, or a comment. % is set by controls: 0 for no effect and ±100 for the full control effect.
SMILES,HCMV antiviral,Marburg entry inh,LASV entry inh,HCV inhibitor,FMDV inh
COC(=O)c1cc(CNC(=O)c2cccc(C)c2)cc(NC(=O)c2ccncc2)c1,·,·,·,·,-6%
CC(C)NC(=S)N1CCN(Cc2ccc3c(c2)OCO3)CC1,-38,3%[46.1 µM],25%,0%,-15%
COc1ccc(NC(=O)Cn2c(=O)n(-c3cc(C)cc(C)c3)c(=O)c3oc4ccccc4c32)cc1OC,-84*,·,-3%[46.1 µM],·,-8%
O=C(CCS(=O)(=O)c1cc2c(cc1Cl)NC(=O)CO2)NCc1ccccc1,-20,·,-23%[46.1 µM],17%,8%
CCc1cc2c(cc3c(=O)n(CC(=O)N4CCN(c5ccccn5)CC4)nc(CC)n32)s1,-6,?,-9%,7.9µM*,·
CC1CCN(C(=S)NC(=O)c2ccco2)CC1,-68*,5%[46.1 µM],?,14%,-10%
CC(C)C(=O)NCC1CCC2(CCN(Cc3ccc(-c4ccccc4Cl)o3)CC2)O1 (stereo unspecified),·,·,·,·,-1%
Cc1ccc(C(=O)NCCc2nnc3n2CCN(C(=O)c2ccnc(Cl)c2)CC3)cc1,·,·,·,·,1%
Cc1ccc(S(=O)(=O)N(C)C)cc1NC(=O)COC(=O)/C(=C/c1ccc(F)cc1)c1cccs1,3,?,?,11µM*,?
CN(c1ccc(F)cc1)S(=O)(=O)c1ccc(Cl)c(C(=O)Nc2ccncc2)c1,-65*,-19%,1%,?,20µM*
CCOc1cccc(C2c3c(-c4cc(C)ccc4O)n[nH]c3C(=O)N2Cc2ccco2)c1 (stereo unspecified),-10,-23%[46.1 µM],?,·,-24%
Cc1cc2c3c(c1)C(C)(c1ccccc1)CC(C)(C)N3C(=O)C21C(C#N)=C(N)OC2=C1C(=O)CC(C)(C)C2 (stereo unspecified),-72*,-27%,?,?,?
COc1ccc2c(c1)C(n1c(C)ccc1C)C(=O)N2Cc1ccc(C(F)(F)F)cc1 (stereo unspecified),14,·,·,·,·
COc1ccccc1NC(=O)N1CCOc2ccccc21,-11,·,6%[46.1 µM],·,5%
COc1ccccc1N1CCN(c2cc(C)nc3nncn23)CC1,?,-28%[46.1 µM],-1%[46.1 µM],·,-15%
O=C(Nc1cccc(C(=O)O)c1)Nc1cccc2ccccc12,20,?,?,10%,-6%
OCCNCC(O)Cn1c2ccccc2c2ccccc21 (stereo unspecified),23,·,·,8%,0%
O=C(Nc1ccnn1C1CCN(C(=O)c2c(F)cccc2F)CC1)C1CC1,15,-2%,4%,19%,-15%
CC(C)(C)n1nnnc1C(c1cccs1)N(Cc1cccnc1)Cc1ccccc1Cl (stereo unspecified),-20,?,1%,10µM*,-14%
CC1(C)CC(N=Cc2c(O)n(Cc3ccc4c(c3)OCO4)c(=O)c3ccccc23)CC(C)(C)N1,-33,?,?,11µM*,-19%
O=C(NC1CCCC1)C1C(c2ccccc2)=Nc2ccccc2N1C(=O)c1ccc(C(F)(F)F)cc1 (stereo unspecified),-83*,·,·,·,9%
CCCn1c(=O)c(C(=O)NCCc2ccc(OC)cc2)c(O)c2ccccc21,7,·,·,13µM*,-9%
CCC(=NCCc1ccccc1)c1c(O)[nH]c(=O)[nH]c1=O,28,0%,0%,0.32µM*,-16%
Cc1c(Cl)cccc1NC(=O)COC(=O)c1c2c(nc3ccccc13)CCN(Cc1ccccc1)C2,101,2.6µM*,?,?,?
COc1cccc(-c2nc(CS(=O)(=O)CC(=O)NC3CCCC3)c(C)o2)c1,-21,?,4%[46.1 µM],?,?
SMILES,HCMV antiviral,Marburg entry inh,LASV entry inh,HCV inhibitor,FMDV inh
O=C(CSCc1cccc(CSCC(=O)Nc2ccc3ccccc3c2)n1)Nc1ccc2ccccc2c1,-82*,?,-25%,10µM*,-27%
Cc1ccc(Nc2nc(-c3sc(N)nc3C)cs2)cc1,58,·,·,-9%,23%
CC(=O)c1cccc(Nc2nc(-c3sc(C)nc3C)cs2)c1,3,?,?,8.9µM*,?
O=C(Nc1ccc(N2CCOCC2)cc1)Nc1ccc2nc(-c3ccco3)c(-c3ccco3)nc2c1,-60*,?,-28%,6.3µM*,0%
COc1ccc(NC(=O)c2cc3ccccc3cc2OC)cc1OC,-1,·,·,11µM*,11%
Cc1ccc(N2CC(NC(=O)C3CCCC3)CC2=O)cc1 (stereo unspecified),-2,·,7%[46.1 µM],·,-8%
Cn1c(-c2ccccc2)c(C=O)c2ccccc21,-12,·,·,?,9%
CC(C)=CC(=O)Nc1ccccc1C(N)=O,-74*,6%,16%,11%,13%

# Screening results: PubChem BioAssay, National Center for Advancing Translational Sciences (NCATS)
